According to the supplement of paper PMC10127200:
Counter-ions that a name gives are not always drawn.

How the values were obtained:
Assay in all cases: Euclidean distance of Cell Painting phenotypic profile (signed KS, 77 features) to DMSO centroid (dimensionless distance); 5 or 10 uM (library dependent); higher = stronger phenotypic change vs DMSO (phenoactivity)
Conditions in all cases: 48 h
786-O = system: 786-O
Outline: (§1)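 Five cancer lines and a healthy fibroblast line received library compounds at 10 or 5 uM (library-dependent, 0.1% DMSO final) for 48 h. Stained cells were imaged confocally at 20X (9 fields/well). Harmony extracted 77 features, each scored as a signed Kolmogorov-Smirnov statistic against same-plate vehicle wells. Profiles were plate-position corrected, correlation-weighted and replicate-averaged at the top dose. Phenoactivity is the Euclidean distance from each profile to the median vehicle profile.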

A549 = system: A549
Outline: as §1

DU145 = system: DU145
Outline: as §1

FB = system: FB
Outline: as §1

HEPG2 = system: HEPG2
Outline: as §1

OVCAR4 = system: OVCAR4
Outline: as §1

Row | Structure (SMILES) | Euclidean distance (786-O) | Euclidean distance (A549) | Euclidean distance (DU145) | Euclidean distance (FB) | Euclidean distance (HEPG2) | Euclidean distance (OVCAR4)
1 | C[C@]1(c2nc3c(C(N)=O)cccc3[nH]2)CCCN1 [Veliparib (ABT-888)] | 1.29 | 1 | 0.896 | 1.35 | 0.938 | 1.16
2 | CCCN1C[C@H](C)[C@@H](O)[C@](C)(O)[C@@H](CC)OC(=O)[C@H](C)[C@@H](O[C@H]2C[C@@](C)(OC)[C@@H](O)[C@H](C)O2)[C@H](C)[C@@H](O[C@@H]2O[C@H](C)C[C@H](N(C)C)[C@H]2O)[C@](C)(O)C[C@H]1C [Gamithromycin] | 1.26 | 1.03 | 1.98 | 1.12 | 1.08 | 1.05
3 | CCn1cc(C(=O)O)c(=O)c2cc(F)c(N3CCNCC3)cc21 [Norfloxacin] | 1.28 | 0.791 | 0.924 | 1.26 | 0.65 | 1.01
4 | O=C1NC(=O)/C(=C/c2cccc(C(F)(F)F)c2)S1 | 1.83 | 1.41 | 0.82 | 1.49 | 0.755 | 0.797
5 | Cc1ccc2c(c1)C(=O)C1(O)CCN(c3ccccc3)C1=N2 (single isomer, unassigned; (-)) [(-)-Blebbistatin] | 1.29 | 1.46 | 1.36 | 1.03 | 1.13 | 1.46
6 | O=C(c1ccc(F)c(F)c1Nc1ccc(I)cc1F)N1CC(O)([C@@H]2CCCCN2)C1 [Cobimetinib (GDC-0973. RG7420)] | 2.92 | 2.56 | 3.23 | 4.08 | 5.18 | 2.85
7 | CC(=O)O[C@H]1C[C@@]2(C)[C@@H](C[C@@H](O)[C@H]3[C@@]4(C)CC[C@@H](O)[C@@H](C)[C@@H]4CC[C@@]32C)/C1=C(\CCC=C(C)C)C(=O)O [Fusidate Sodium] | 1.27 | 0.59 | 1.88 | 1.32 | 0.533 | 1.2
8 | NCCCC[C@H](N[C@@H](CCc1ccccc1)C(=O)O)C(=O)N1CCC[C@H]1C(=O)O [Lisinopril dihydrate] | 1.2 | 0.621 | 0.821 | 0.86 | 0.746 | 1.51
9 | Cc1cc(CN2CCN(c3c(Br)cnc4nc(-c5ccc(N6CCN(C)CC6)cc5)[nH]c34)CC2)no1 | 1.51 | 1.27 | 1.12 | 0.806 | 1.67 | 1.25
10 | CCOc1ccc(NC(C)=O)cc1 [Phenacetin] | 1.38 | 0.916 | 1.56 | 0.94 | 0.469 | 1.83
11 | Nc1ccn([C@@H]2O[C@H](CO)[C@@H](O)[C@@H]2O)c(=O)n1 [Cytarabine hydrochloride] | 3.21 | 3.25 | 2.45 | 2.97 | 2.73 | 3.43
12 | COc1ccccc1OCC(O)COC(N)=O (stereo not given) [Methocarbamol] | 1.4 | 0.507 | 1.06 | 0.751 | 1.83 | 0.907
13 | Cc1cc(S(=O)(=O)O)c2c(C)ccc(C(C)C)cc1-2 [Sodium gualenate] | 1.2 | 0.401 | 0.867 | 1.3 | 1.18 | 1.13
14 | CC(C)CCNC(=O)[C@H](CC(C)C)NC(=O)[C@H]1O[C@@H]1C(=O)O [Loxistatin Acid (E-64C)] | 1.6 | 2.18 | 1.48 | 1.04 | 1.44 | 1.5
15 | CC(=O)Oc1cccc2c1C(=O)c1c(OC(C)=O)cc(C(=O)O)cc1C2=O [Diacerein] | 0.962 | 0.94 | 1.19 | 1.22 | 0.429 | 1.51
16 | O=C(O)c1ccccn1 [Picolinic acid (PCL 016)] | 0.642 | 0.409 | 2.15 | 0.847 | 0.761 | 0.799
17 | c1ccc2c(c1)CCCC2C1=NCCN1 (stereo not given) [Tetrahydrozoline HCl] | 0.978 | 0.966 | 0.786 | 0.944 | 0.601 | 1.78
18 | O=S(=O)(O)c1cc(O)ccc1O [Ethamsylate] | 0.716 | 0.847 | 0.74 | 1.11 | 0.713 | 1.57
19 | COc1ccnc(C[S+]([O-])c2nc3cc(-n4cccc4)ccc3[nH]2)c1C (stereo not given) [Ilaprazole] | 1.22 | 1.57 | 1.17 | 1.23 | 0.928 | 1.27
20 | COc1ccc2cc(CCC(C)=O)ccc2c1 [Nabumetone] | 0.791 | 1.11 | 0.872 | 0.947 | 0.532 | 1.55
21 | COc1cccc(C=NCCN=Cc2cccc(OC)c2[O-])c1[O-].[Cl-].[Mn+3] | 1.28 | 0.596 | 0.577 | 0.887 | 2.11 | 1.14
22 | CC(C)NC(=N)NC(=N)Nc1ccc(Cl)cc1 [Proguanil] | 1.21 | 1.28 | 0.798 | 0.927 | 0.823 | 1.25
23 | Cc1cc2c(F)c(Oc3ncnn4cc(OC[C@@H](C)O)c(C)c34)ccc2[nH]1 | 2.22 | 1.25 | 1.36 | 1.71 | 1.24 | 1.6
24 | Cc1cc(Cl)ccc1OCCCC(=O)NO [Droxinostat] | 1.32 | 1.68 | 0.991 | 1.3 | 1.07 | 0.782
25 | Cc1cc([C@@H](C)Nc2ccccc2C(=O)O)c2nc(N3CCOCC3)cc(=O)n2c1 | 1 | 1.82 | 1.52 | 1.71 | 1.59 | 3.2

Row | Structure (SMILES) | Euclidean distance (786-O) | Euclidean distance (A549) | Euclidean distance (DU145) | Euclidean distance (FB) | Euclidean distance (HEPG2) | Euclidean distance (OVCAR4)
26 | CCCCCCCCCCCCC[N+](C)(C)Cc1ccccc1 [Benzalkonium chloride] | 2.54 | 2.29 | 2.89 | 1.54 | 2.12 | 2.53
27 | CCOc1nc2cccc(C(=O)O)c2n1Cc1ccc(-c2ccccc2-c2noc(=O)[nH]2)cc1 [Azilsartan] | 0.834 | 0.784 | 0.835 | 0.563 | 0.88 | 0.784
28 | O=C(OC(C(F)(F)F)C(F)(F)F)N1CCN(Cc2ccc(C(F)(F)F)cc2N2CCCC2)CC1 | 1.62 | 1.13 | 0.875 | 1.46 | 1.27 | 1.66
29 | O=c1c(O)c(-c2ccc(O)c(O)c2)oc2cc(O)cc(O)c12 [Quercetin Dihydrate] | 0.703 | 1.01 | 0.731 | 0.799 | 0.874 | 0.868
30 | Cn1cnc([N+](=O)[O-])c1Sc1ncnc2[nH]cnc12 [Azathioprine] | 0.644 | 0.642 | 1.33 | 1.04 | 2.09 | 0.817
31 | NC(=O)NCCC[C@H](N)C(=O)O [L-Citrulline] | 1.08 | 0.895 | 1.37 | 0.916 | 1.27 | 0.761
32 | CCCCCCc1ccc(O)cc1O [Hexylresorcinol] | 1.35 | 0.943 | 0.978 | 0.936 | 1.32 | 1.16
33 | C=C1CC/C=C(/C)CC[C@@H]2[C@@H]1CC2(C)C [Œ≤-Caryophyllene] | 1.02 | 0.652 | 0.86 | 0.747 | 0.457 | 1.68
34 | NC(=O)c1ccc(-c2nc(-c3ccccn3)c(-c3ccc4c(c3)OCO4)[nH]2)cc1 | 1.59 | 2.49 | 1.48 | 1.91 | 2.52 | 2.61
35 | CC(C)(C)c1cnc(CSc2cnc(NC(=O)C3CCNCC3)s2)o1 | 2.67 | 3.69 | 2.93 | 3.38 | 2.81 | 3.27
36 | CC(Cc1ccc(O)c(O)c1)C(C)Cc1ccc(O)c(O)c1 (stereo not given) [Nordihydroguaiaretic acid (NDGA)] | 1.19 | 0.902 | 1.27 | 1.54 | 1.06 | 0.861
37 | Oc1c(Br)cc(Br)c2cccnc12 [Broxyquinoline] | 0.96 | 0.988 | 1.01 | 1.03 | 0.735 | 0.981
38 | CC(C)(CO)[C@@H](O)C(=O)NCCC(=O)O [D-Pantothenate Sodium] | 1.18 | 0.904 | 1.05 | 1.15 | 0.523 | 1.33
39 | CCOc1cc(CC(=O)N[C@@H](CC(C)C)c2ccccc2N2CCCCC2)ccc1C(=O)O [Repaglinide] | 1.98 | 0.783 | 1.26 | 1.42 | 1.04 | 1.55
40 | O=C1CCC(N2C(=O)c3ccccc3C2=O)C(=O)N1 (stereo not given) [Thalidomide] | 1.48 | 0.846 | 0.603 | 1.22 | 0.461 | 1.67
41 | CN[C@@H]1[C@H](O)[C@H](NC)[C@H]2O[C@@]3(O)C(=O)C[C@@H](C)O[C@H]3O[C@@H]2[C@H]1O [Spectinomycin HCl] | 0.726 | 0.814 | 1.28 | 1.21 | 0.977 | 1.02
42 | C[C@]12CC[C@@H]3c4ccc(OS(=O)(=O)O)cc4CC[C@H]3[C@@H]1CCC2=O [Estropipate] | 0.946 | 0.41 | 0.686 | 0.891 | 0.623 | 1.17
43 | CC(C)Cc1ccc(C(C)C(=O)O)cc1 (stereo not given) [Ibuprofen Lysine] | 1.27 | 0.944 | 1.68 | 0.93 | 1.17 | 1.07
44 | CN(C)C[C@@H]1CCn2cc(c3ccccc32)C2=C(C(=O)NC2=O)c2cn(c3ccccc23)CCO1 | 3.81 | 3.95 | 4.1 | 3.89 | 3.22 | 4.42
45 | Cc1oc(=O)oc1CN1CCN(c2cc3c(cc2F)c(=O)c(C(=O)O)c2n3C(C)S2)CC1 (stereo not given) [Prulifloxacin (NM441. AF 3013)] | 1.38 | 0.71 | 0.968 | 0.785 | 1.9 | 0.841
46 | C[C@@H]1C[C@H]2[C@@H]3C[C@H](F)C4=CC(=O)C=C[C@]4(C)[C@@]3(F)[C@@H](O)C[C@]2(C)[C@@]1(OC(=O)c1ccco1)C(=O)SCF [fluticasone furoate] | 2.17 | 2.7 | 2.56 | 2.29 | 1.53 | 1.72
47 | Cl.NCCCC[C@H](N)C(=O)O [L-Lysine hydrochloride] | 0.954 | 1.04 | 0.836 | 0.872 | 1.27 | 0.646
48 | COc1cc(OC)cc(N(CCNC(C)C)c2ccc3ncc(-c4cnn(C)c4)nc3c2)c1 | 3.65 | 3.46 | 2.34 | 4.29 | 3.36 | 3.1
49 | CC(C)(C)[C@H]1CC[C@H](CC2=C(O)C(=O)c3ccccc3C2=O)CC1 [Buparvaquone] | 1.16 | 1.1 | 1.17 | 0.844 | 0.483 | 1.44
50 | COc1ncnc(NS(=O)(=O)c2ccc(N)cc2)c1OC [Sulfadoxine] | 0.66 | 1.24 | 0.743 | 0.491 | 0.397 | 1.39
